This passage reports growth results from PubChem BioAssay (NCI).

About 83,000 compounds went through this panel and 20% of them were active in at least one assay; those are over-represented in the sample as a whole.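 A percent growth of 40 corresponds to 60% growth inhibition; 0 means no net growth; -100 means all cells died. Active threshold: below 10.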 The source made the active and inactive calls.

The test system of this assay is MDA-MB-468 breast. The assay can be described thus: NCI-60 one-dose screen, 48 h (100 = growth as untreated, 0 = no growth, -100 = all killed). Particulars: 10 µM unless noted.
In the case of `Cc1c(O)c(O)cc2c3c(oc12)CC(c1ccc2c(c1)OCO2)CC3=O` (stereo not drawn), the growth was 93.2% (inactive).

On to `O=C1/C(=C2\SC(=S)N(C3CC3)C2=O)SC(=S)N1C1CC1`, for which the growth was 88.7% (inactive).

Regarding `C=C(c1ccc(C(=O)O)c(F)c1)c1cc2c(cc1C)C(C)(C)C=CC2(C)C`, the growth was 93.8% (inactive).
